Experimental data: PubChem BioAssay (NCATS)
Inconclusive results are not listed. Where a call stands in place of a potency, no number is given. Values without a mark were called inactive. Calls of active or inactive are those of the source. Calls follow the shape of the dose curve; as a rule, active = well fitted cell-killing curve with a large enough effect; inconclusive = small, poorly fitted or top-dose-only effect, or effect the other way; inactive = flat fitted curve, though single readings scatter. *1 amine or outer side, *2 acyl side, *3 side chain or, on linkers, in order; H or OH if unused. Where a SMILES comes first, the peptide text is derived from it. [ ]: non-standard residue; d: D form. The star is where a group is joined. X13 = O=C(C(CC(O)CO)O[*:1])[*:2]; NMeV = CN[CH](C(=O)O)C(C)C; βNA = c1ccc2cc(N*)ccc2c1; Cbz = O=C(OCc1ccccc1)*; NMeA = CN[CH](C)C(=O)O; βAla = NCCC(=O)O

What follows are compounds tested on JEG-3 (assay: Primary qHTS to identify gynecologic anti-cancer compounds using libraries of approved drugs and bioactive compounds (AID 1345084; also: nearly all actives have a fitted effect of over 55% in size)). Conditions: Gynecologic cancer cell panel viability, ATPlite luminescence, 48 h; series mostly up to 57.5 µM.
How it was run: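 ATP-based viability (ATPlite), 1,000 cells/well, 16 h pre-incubation, 48 h compound at 37 C, 5% CO2, 15 min RT before read.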

| SMILES | Potency | activity change, negative = cytotoxicity |
| --- | --- | --- |
| NC(N)=NCCC[C@H](NC(=O)c1sccc1NS(=O)(=O)c1cccc2nsnc12)C(=O)O | inactive |  |
| Nc1ccc(-n2nc(C(F)(F)F)cc2C(F)(F)F)cc1 | inactive |  |
| C[C@H](O)C(O)(C(=O)OCc1ccccc1NC(=O)CCC(N)C(=O)O)[C@H](C)O (some centres undefined) | inactive |  |
| CC[C@H](NC(=O)c1c(O)c(-c2ccccc2)nc2ccccc12)c1ccccc1 | inactive |  |
| CC/C=C/C(O)C(O)C1=C(C)C(=O)C2(O1)C(=O)NC(OC)(C(=O)c1ccccc1)C2O (centres undefined) | inactive |  |
| Fc1cccc(CN(C2=NCCN2)c2c(Cl)cccc2Cl)c1 | inactive |  |
| O=C(O)CCc1cccc(O)c1O[C@@H]1O[C@H](CO)[C@@H](O)[C@H](O)[C@H]1O | inactive |  |
| CCC(C)/C=C(C)/C=C/C1=CC2=CC(=O)C(C)(O)C(OC(C)=O)C2CO1 (centres undefined) | inactive |  |
| CC1CC(O)/C=C/C(O)/C=C\C(=O)O1 (centres undefined) | inactive |  |
| CC(C)CC(NC(=O)OCc1ccccc1)C(=O)NC(CC(C)C)C(=O)NC(CCC(=O)O)C(=O)Nc1ccc2ccccc2c1 (stereo not drawn) (Cbz-Leu-Leu-Glu-βNA; configuration not given here) | inactive |  |
| COCc1c(O)c(C(=O)O)c(C)c2c1OC(=O)c1c(C)cc(O)c(CO)c1O2 | inactive |  |
| C=C(C(=O)O)C1CC(O)C2(C)CCCC(C)(O)C2C1 (centres undefined) | inactive |  |
| C=C[C@H]1[C@H](O[C@@H]2O[C@H](CO)[C@@H](O)[C@H](OC(=O)/C=C/c3ccc(O)c(OC)c3)[C@H]2O)OC=C2C(=O)OCC[C@]21O | inactive |  |
| COC(=O)C1(O)C(OC(C)=O)CCC2C3(CC(c4ccoc4)OC3=O)C(C)=CCC21C(=O)OC (centres undefined) | inactive |  |
| O=C(Nc1cc(-c2ccccc2)nn1-c1ccccc1F)c1ccc([N+](=O)[O-])cc1 | inactive |  |
| Cc1sc(C)c(C(=O)NC2(c3ccc(C(=O)O)cc3)CC2)c1Cc1ccc(C(F)(F)F)cc1 | inactive |  |
| COc1cc([C@@H](O[C@@H]2O[C@H](CO)[C@@H](O)[C@H](O)[C@H]2O)[C@@H]2CO[C@H](c3ccc(O)c(OC)c3)[C@H]2CO)ccc1O | inactive |  |
| CC(C)NC(=O)c1ccc(C#Cc2ccncc2)cn1 | inactive |  |
| O=C(O)CC/C=C\C[C@H]1CO[C@@H](c2ccccc2Cl)O[C@H]1c1ccccc1O | inactive |  |
| CC(C)=CCc1cc(O[C@@H]2O[C@H](CO[C@@H]3OC[C@](O)(CO)[C@H]3O)[C@@H](O)[C@H](O)[C@H]2O)ccc1O | inactive |  |

| SMILES | Potency | activity change, negative = cytotoxicity |
| --- | --- | --- |
| CC1(C)[C@@H]2CC=C(CO[C@@H]3O[C@H](CO[C@@H]4OC[C@H](O)[C@H](O)[C@H]4O)[C@@H](O)[C@H](O)[C@H]3O)[C@H]1C2 | inactive |  |
| COc1ccc(C2C(C(=O)O)C(C(=O)O)C2c2ccc(OC)cc2O[C@@H]2O[C@H](CO)[C@@H](O)[C@H](O)[C@H]2O)c(O[C@@H]2O[C@H](CO)[C@@H](O)[C@H](O)[C@H]2O)c1 (some centres undefined) | inactive |  |
| C=C(C)C1CCC2(C(=O)OC3OC(COC4OC(CO)C(O)C(O)C4O)C(OC4OC(C)C(O)C(O)C4O)C(O)C3O)CCC3(C(=O)O)C(CCC4C5(C)CCC(=O)C(C)(C)C5CCC43C)C12 (centres undefined) |  | -1.16% [at 11.6 µM] |
| CC1=C(CC/C(C)=C/C(=O)O)[C@@]2(C)CCCC(C)(C)C2CC1=O (some centres undefined) | inactive |  |
| C[C@]12CCC[C@](C)(C(=O)O)C1[C@@H](O)[C@@H](O)C13CC(CCC12)C(CO)(O[C@@H]1O[C@H](CO)[C@@H](O)[C@H](O)[C@H]1O)C3 (some centres undefined) | inactive |  |
| COc1cc(O)cc(C)c1C(=O)O[C@H]1[C@@H](O)[C@@H](n2ccc(=O)[nH]c2=O)O[C@@H]1CO | inactive |  |
| C=C1C(=O)O[C@@H]2C[C@]3(C)[C@@H](CCC(C)=O)[C@@H]3C[C@H]12 | inactive |  |
| C=C1CC[C@@]2(OC1)O[C@H]1CC3[C@@H]4CC=C5C[C@@H](O)C[C@@H](O[C@@H]6OC[C@H](O)[C@H](O)[C@H]6O[C@@H]6O[C@@H](C)[C@H](O)[C@@H](O)[C@H]6O)[C@]5(C)C4CC[C@]3(C)[C@H]1[C@@H]2C (some centres undefined) | inactive |  |
| C/C=C(\C)C(=O)OCC1OC(OCC2OC(OC3(CO)OC(CO)C(O)C3O)C(O)C(O)C2O)C(O)C(O)C1O (centres undefined) | inactive |  |
| COC(=O)C1=CO[C@@H](O[C@@H]2O[C@H](CO)[C@@H](O)[C@H](O)[C@H]2O)/C(=C\CO)[C@@H]1CC(=O)OCCc1ccc(O)cc1 | inactive |  |
| CCC(C)C1NC(=O)C2CCCN2C(=O)C(CC(O)CO)OC(=O)CCNC(=O)C(C)N(C)C(=O)C(C(C)C)N(C)C1=O (centres undefined) (cyclo([X13]PI[NMeV][NMeA][βAla]); configuration not given here) | inactive |  |
| O=C(C[C@@H]1C(C(=O)O)=CO[C@@H](O[C@@H]2O[C@H](CO)[C@@H](O)[C@H](O)[C@H]2O)/C1=C\CO)OCCc1ccc(O)cc1 | inactive |  |
| COC(=O)[C@H](O)[C@H]1C(C)(C)[C@H](OC(C)=O)[C@@]2(O)C(=O)[C@]1(C)C1CC[C@]3(C)C(CC(=O)O[C@H]3c3ccoc3)[C@]13O[C@@H]32 (some centres undefined) | inactive |  |
| CC(=O)c1c(C)cccc1O[C@@H]1O[C@H](CO)[C@@H](O)[C@H](O)[C@H]1O | inactive |  |
| C/C=C(\C)C(=O)OC1CC2C(CC=C3CC(OC4CC(OC)C(OC5CC(OC)C(OC6CC(OC)C(OC7CC(OC)C(OC8CC(OC)C(OC9OC(CO)C(O)C(O)C9O)C(C)O8)C(C)O7)C(C)O6)C(C)O5)C(C)O4)CCC32C)C2(O)CCC(C(C)=O)C12C (centres undefined) |  | 3.01% [at 6.55 µM] |
| COc1ccc2[nH]c(S(=O)Cc3ncc(C)c(OC)c3C)nc2c1 (centres undefined) | inactive |  |
| COc1cc(C)c(C(=O)OC2C(C)OC(OC3CCC(C)C4C3C=C(C)C3/C(C)=C\CC/C(C)=C/C5(C)C=C(C(=O)O)C(C)CC56OC(=O)/C(=C(\O)C34C)C6=O)C(O)C2O)c(OC)c1 (centres undefined) |  | -0.361% [at 11.6 µM] |
| COc1ccc(/C=C/C(=O)O[C@@H]2[C@@H](O[C@@H]3O[C@H](CO)[C@@H](O)[C@H](O)[C@H]3O)[C@@H](O)[C@H](O[C@H]3C4C=CO[C@@H](O[C@@H]5O[C@H](CO)[C@@H](O)[C@H](O)[C@H]5O)C4[C@@]4(CO)O[C@@H]34)O[C@H]2C)cc1 (some centres undefined) |  | 7.02% [at 11.6 µM] |
| CC(C)C1NC(=O)C(CC2(O)c3ccccc3N3C(=O)C(Cc4ccccc4)NC32)NC1=O (centres undefined) | inactive |  |
